Source: PubChem BioAssay (Tox21)
Inconclusive results are not listed. Calls of active or inactive are those of the source. Unless noted, the call rests on the fitted dose curve.

Columns and labels:
[1] = Nuclear factor erythroid 2-related factor 2/antioxidant responsive element (Nrf2/ARE) small molecule agonists: qHTS cell viability counter screen in human keratinocytes (AID 1919968; active means well fitted curve in the direction sought with a large enough effect in the repeat runs; an effect the other way counts as inactive or inconclusive; further: nearly all actives have a fitted effect of over 55% in size; further: potency means the concentration at half of the fitted maximal effect)
Method in brief: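 HaCaT ARE reporter line, 1,500 cells/well; 5 h settle, 37 C/5% CO2; cpd in DMSO pinned; 23 h exposure; CellTiter-Fluor, 1 h; fluorescence.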

[2] = Nuclear factor erythroid 2-related factor 2/antioxidant responsive element (Nrf2/ARE) small molecule agonists: luciferase reporter gene qHTS assay in human keratinocytes (AID 1919969); further: nearly all actives have a fitted effect of over 35% in size; further: potency means the concentration at half of the fitted maximal effect
[3] = molecular target: KiSS-1 receptor (Homo sapiens) (UniProt Q969F8); assay: Human kisspeptin (KISS1R) small molecule agonists, calcium flux assay in KISS1R-HEK293 cells (AID 1920064; active means well fitted curve in the direction sought with a large enough effect in the repeat runs; an effect the other way counts as inactive or inconclusive)
Method in brief: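 Stable human KISS1R HEK293 line; 18 h plating, 37 C/5% CO2; calcium dye 1 h 37 C; compound pin transfer; kinetic fluorescence Ex/Em 480/540, 3 min.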

[4] = G protein-coupled receptor (GPCR) small molecule agonists, calcium flux assay: HEK293 wild type cell line counter screen (AID 1920065)
Method in brief: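 Kinetic fluorescence at Ex/Em 480/540, recorded every second over 3 min, served as the read-out after compound addition. Each compound was tested at 15 concentrations in triplicate on cells pre-loaded with calcium dye for 1 h.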

[5] = p53 small molecule agonists, cell-based qHTS assay with rat liver microsomes (AID 1963578)
Method in brief: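 Metabolic activation is supplied by rat liver microsomes with NADPH (each 0.5 mg/mL final). p53RE-bla cells incubate with compound 16 h at 37 C; reporter activity is measured by LiveBLAzer fluorescence.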

[6] = p53 small molecule agonists, cell-based qHTS assay with human liver microsomes: qHTS cell viability counter screen (AID 1963579); further: nearly all actives have a fitted effect of over 45% in size; further: potency means the concentration at half of the fitted maximal effect
Method in brief: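 After the 460/530 nm beta-lactamase read, CellTiter-Glo was added to the same wells and luminescence measured after 30 min at room temperature, giving viability of p53RE-bla cells treated 16 h with compounds plus microsomes and NADPH.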

[7] = p53 small molecule agonists, cell-based qHTS assay with rat liver microsomes: qHTS cell viability counter screen (AID 1963580); further: nearly all actives have a fitted effect of over 45% in size
Method in brief: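 Viability is assessed in parallel with the p53 reporter read: HCT-116 p53RE-bla cells receive compounds plus rat microsomes and NADPH (0.5 mg/mL final apiece), incubate 16 h at 37 C, and then CellTiter-Glo luminescence is recorded.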

[8] = p53 small molecule agonists, cell-based qHTS assay (AID 1963582; active means well fitted activation curve with a large enough effect in the signal ratio in the repeat runs, not every such curve was filed as active; the % refers to the signal ratio)
Method in brief: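 Reporter line: p53RE-bla. Pre-incubation 5 h, 37 C, 5% CO2; compound (DMSO, pin tool) 16 h, 37 C; B/G FRET substrate 2 h RT; fluorescence intensity read.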

[9] = molecular target: 5-hydroxytryptamine receptor 2A (Homo sapiens) (UniProt P28223); assay: 5-hydroxytryptamine receptor 2A (HTR2A) small molecule antagonists, cell-based qHTS assay (AID 1963586); further: nearly all actives have a fitted effect of over 45% in size; further: potency means the concentration at half of the fitted maximal effect
Method in brief: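 Antagonist-mode intracellular calcium assay: DOI (4 nM) added after 5 min compound pre-incubation at room temperature to dye-loaded HTR2A-CHO cells. Fluorescence followed for 3 min, sampled every second.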

[10] = molecular target: 5-hydroxytryptamine receptor 2A (Homo sapiens) (UniProt P28223); assay: 5-hydroxytryptamine receptor 2A (HTR2A) small molecule agonists, cell-based qHTS assay (AID 1963587); further: nearly all actives have a fitted effect of over 30% in size
Method in brief: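 CHO cells stably expressing human HTR2A, plated 18 h, loaded with calcium dye 1 h at 37 C. Agonist mode: compounds added and intracellular calcium fluorescence recorded kinetically for 2 min at 1 sec intervals.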

[11] = molecular target: Muscarinic acetylcholine receptor M1 (Homo sapiens) (UniProt P11229); assay: Cholinergic receptor muscarinic 1 (CHRM1) small molecule antagonists, cell-based qHTS assay (AID 1963588); further: nearly all actives have a fitted effect of over 40% in size; further: potency means the concentration at half of the fitted maximal effect
Method in brief: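 CHRM1-CHO calcium-flux assay, antagonist mode. Cells were seeded 18 h, dye-loaded 1 h at 37 C and given compound for 5 min at RT, then acetylcholine was added at 50nM. FDSS fluorescence was read 3 min; 15 concentrations, three runs.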

[12] = molecular target: Muscarinic acetylcholine receptor M1 (Homo sapiens) (UniProt P11229); assay: Cholinergic receptor muscarinic 1 (CHRM1) small molecule agonists, cell-based qHTS assay (AID 1963589); further: nearly all actives have a fitted effect of over 35% in size
Method in brief: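 Human M1 in stable CHO line; 18 h plating, 1 h dye load 37 C; cpd added (agonist mode); Ca2+ fluorescence kinetic read, 1 s intervals; 15 conc, 3 runs.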

[13] = cAMP Responsive Elements (CRE) small molecule agonists, cell-based qHTS assay (AID 1963590)
Method in brief: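 HEK 293T CRE-bla, 2,000 cells/well, 18 h preincubation 37 C/5% CO2; cpds (DMSO) pinned, 3 h; LiveBLAzer B/G FRET substrate, 2 h RT.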

[14] = cAMP Responsive Elements (CRE) small molecule antagonists, cell-based qHTS assay (AID 1963591; active means well fitted inhibition curve with a large enough effect in the signal ratio in the repeat runs, not every such curve was filed as active; the % refers to the signal ratio)
Method in brief: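 Beta-lactamase reporter read by FRET substrate (LiveBLAzer B/G) after 2 h at room temperature. CRE-bla HEK293T cells had received compound plus 0.25 uM (final) NKH477 for 3 h at 37 °C.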

[15] = molecular target: Beta-2 adrenergic receptor (Homo sapiens) (UniProt P07550); assay: Adrenergic beta2 receptor (ADRB2) small molecule antagonists, cell-based qHTS assay (AID 1963592); further: series mostly up to about 92 µM; nearly all actives have a fitted effect of over 50% in size
Method in brief: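 Cells (CHO, stable ADRB2 overexpression) incubated 18-20hr at 37C; compounds added from DMSO; agonist mix (1nM isoproterenol, 100uM IBMX, 25uM Ro-20-1724) added; 0.5hr RT; d2-cAMP and anti-cAMP-cryptate added; 1hr RT; 665/615 nm read.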

[16] = molecular target: Beta-2 adrenergic receptor (Homo sapiens) (UniProt P07550); assay: Adrenergic beta2 receptor (ADRB2) small molecule agonists, cell-based qHTS assay (AID 1963593);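 further: CHO cells stably overexpressing human ADRB2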
Method in brief: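 CHO cells stably over-expressing ADRB2 were plated overnight at 37C, then dosed with compounds plus a stimulation mix containing 100uM IBMX and 25uM Ro-20-1724 for 0.5hr at room temperature. cAMP was measured by HTRF competition, 1hr.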

[17] = molecular target: D(2) dopamine receptor (Homo sapiens) (UniProt P14416); assay: Dopamine D2 receptor (DRD2) small molecule agonists, cell-based qHTS assay (AID 1963594); further: nearly all actives have a fitted effect of over 35% in size
Method in brief: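 HEK293 cells stably expressing human DRD2, pre-treated with PDE inhibitor Ro20-1724 (0.1 mM final) and compound 10 min at room temperature, then stimulated with NKH477 (200nM […]) for 30 min. cAMP read by HTRF (665/620 nm).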

[18] = molecular target: D(2) dopamine receptor (Homo sapiens) (UniProt P14416); assay: Dopamine D2 receptor (DRD2) small molecule antagonists, cell-based qHTS assay (AID 1963595; active means well fitted inhibition curve with a large enough effect in the signal ratio in the repeat runs, with a control signal flat; the % refers to the signal ratio; further: potency means the concentration at half of the fitted maximal effect)
Method in brief: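 HTRF cAMP read-out at 665 and 620 nm emission (340 nm excitation). Antagonist mode: compounds were tested against 12 nM quinpirole in DRD2-HEK293 cells, with 200 nM NKH477 raising cAMP and 0.1 mM Ro20-1724 blocking its breakdown.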

[19] = p53 small molecule agonists, cell-based qHTS assay: qHTS cell viability counter screen (AID 1963581); further: nearly all actives have a fitted effect of over 45% in size; further: potency means the concentration at half of the fitted maximal effect
Method in brief: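 HCT-116 p53RE-bla cells, 4,000/well, plated 5 h before compound pin transfer; 16 h at 37 C; bla substrate 2 h RT; then CellTiter-Glo, 30 min RT, luminescence.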

[20] = p53 small molecule agonists, cell-based qHTS assay with human liver microsomes (AID 1963577);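 further: p53 response element beta-lactamase reporter cells with liver microsomes plus NADPH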
Method in brief: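 Steps: plate p53RE-bla cells, incubate 5 h at 37 C; add compound in DMSO; add microsomes (0.5 mg/mL final) and NADPH (0.5 mg/mL final); incubate 16 h at 37 C; add LiveBLAzer, 2 h RT; read fluorescence.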
On the % scale 0 is the no-effect control and ±100 the full control effect.

D(2) dopamine receptor (Homo sapiens), sequence (P14416 whole entry, looked up): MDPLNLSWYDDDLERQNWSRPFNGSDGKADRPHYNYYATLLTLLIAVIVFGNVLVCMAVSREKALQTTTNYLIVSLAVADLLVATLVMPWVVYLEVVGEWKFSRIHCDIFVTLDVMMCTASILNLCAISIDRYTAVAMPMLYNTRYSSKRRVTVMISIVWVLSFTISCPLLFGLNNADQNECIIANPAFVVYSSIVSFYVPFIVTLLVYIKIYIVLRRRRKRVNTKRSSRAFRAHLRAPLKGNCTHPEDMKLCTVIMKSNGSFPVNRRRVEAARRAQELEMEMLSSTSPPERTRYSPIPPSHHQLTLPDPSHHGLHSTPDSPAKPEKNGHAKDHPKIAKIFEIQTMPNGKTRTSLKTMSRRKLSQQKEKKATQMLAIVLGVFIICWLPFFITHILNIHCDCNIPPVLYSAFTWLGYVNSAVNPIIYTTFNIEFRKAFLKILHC
KiSS-1 receptor (Homo sapiens), sequence (Q969F8 whole entry, looked up): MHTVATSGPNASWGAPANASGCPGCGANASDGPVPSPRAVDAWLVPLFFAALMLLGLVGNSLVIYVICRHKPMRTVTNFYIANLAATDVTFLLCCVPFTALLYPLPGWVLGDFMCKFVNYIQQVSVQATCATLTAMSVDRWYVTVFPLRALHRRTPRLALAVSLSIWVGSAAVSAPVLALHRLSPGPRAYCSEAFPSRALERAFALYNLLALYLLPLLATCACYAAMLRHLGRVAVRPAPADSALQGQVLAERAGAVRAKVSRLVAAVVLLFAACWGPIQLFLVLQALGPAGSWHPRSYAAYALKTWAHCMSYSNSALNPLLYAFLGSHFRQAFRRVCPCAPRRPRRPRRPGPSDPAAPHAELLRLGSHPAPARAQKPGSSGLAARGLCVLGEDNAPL
5-hydroxytryptamine receptor 2A (Homo sapiens), sequence (P28223 whole entry, looked up): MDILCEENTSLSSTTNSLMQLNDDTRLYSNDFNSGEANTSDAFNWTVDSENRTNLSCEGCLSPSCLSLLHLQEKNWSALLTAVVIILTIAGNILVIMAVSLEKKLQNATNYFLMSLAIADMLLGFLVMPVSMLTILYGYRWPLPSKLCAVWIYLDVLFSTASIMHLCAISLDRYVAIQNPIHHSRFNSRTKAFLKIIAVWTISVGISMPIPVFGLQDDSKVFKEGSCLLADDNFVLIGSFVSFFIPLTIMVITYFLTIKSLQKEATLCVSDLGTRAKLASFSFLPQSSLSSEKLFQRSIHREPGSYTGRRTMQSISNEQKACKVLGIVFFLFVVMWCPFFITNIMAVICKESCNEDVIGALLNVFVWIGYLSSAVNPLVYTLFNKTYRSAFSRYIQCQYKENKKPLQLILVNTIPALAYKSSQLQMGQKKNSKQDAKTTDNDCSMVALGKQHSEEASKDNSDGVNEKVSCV
Muscarinic acetylcholine receptor M1 (Homo sapiens), sequence (P11229 whole entry, looked up): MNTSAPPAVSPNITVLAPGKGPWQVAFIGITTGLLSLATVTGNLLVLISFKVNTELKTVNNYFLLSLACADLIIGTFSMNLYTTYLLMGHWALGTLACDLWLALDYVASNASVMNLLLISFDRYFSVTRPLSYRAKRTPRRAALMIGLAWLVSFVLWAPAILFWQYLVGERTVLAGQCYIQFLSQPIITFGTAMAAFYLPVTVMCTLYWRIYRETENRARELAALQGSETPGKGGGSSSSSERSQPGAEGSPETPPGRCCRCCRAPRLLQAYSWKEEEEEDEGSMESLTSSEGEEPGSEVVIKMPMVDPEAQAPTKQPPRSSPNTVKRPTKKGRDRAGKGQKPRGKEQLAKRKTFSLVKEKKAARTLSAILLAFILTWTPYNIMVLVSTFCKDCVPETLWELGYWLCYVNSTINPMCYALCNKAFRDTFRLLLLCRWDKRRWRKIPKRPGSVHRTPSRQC
Beta-2 adrenergic receptor (Homo sapiens), sequence (P07550 whole entry, looked up): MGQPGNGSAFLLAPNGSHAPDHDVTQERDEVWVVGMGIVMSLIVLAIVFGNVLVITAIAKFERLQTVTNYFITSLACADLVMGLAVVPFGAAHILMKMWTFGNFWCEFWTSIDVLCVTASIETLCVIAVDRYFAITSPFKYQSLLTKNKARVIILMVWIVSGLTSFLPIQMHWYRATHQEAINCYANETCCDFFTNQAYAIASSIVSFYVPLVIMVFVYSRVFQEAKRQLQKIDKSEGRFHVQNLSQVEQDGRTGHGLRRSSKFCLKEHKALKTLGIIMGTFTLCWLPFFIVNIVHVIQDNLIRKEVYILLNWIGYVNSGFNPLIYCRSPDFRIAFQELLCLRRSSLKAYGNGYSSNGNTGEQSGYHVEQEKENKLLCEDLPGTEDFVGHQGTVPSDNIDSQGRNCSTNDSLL

CN(C)CCOC(c1ccccc1)c1ccc(Br)cc1 (stereo unspecified)
active: Potency [9] 6.5 µM | Potency [11] 3.65 µM
inactive: Potency [1] | Potency [2] | Potency [3] | Potency [4] | Potency [5] | Potency [6] | Potency [7] | Potency [8] | Potency [10] | Potency [12] | Potency [13] | Potency [14] | Potency [15] | Potency [16] | Potency [17] | Potency [18]

CN1CC(=O)N2[C@H](c3ccc4c(c3)OCO4)c3[nH]c4ccccc4c3C[C@@H]2C1=O
inactive: Potency [1] | Potency [2] | Potency [3] | Potency [4] | Potency [6] | Potency [7] | Potency [19] | Potency [9] | Potency [10] | Potency [11] | Potency [12] | Potency [13] | Potency [14] | Potency [15] | Potency [16] | Potency [17] | Potency [18]

C=C(C)[C@@H]1CC=C(C)C(=O)C1
inactive: Potency [1] | Potency [2] | Potency [3] | Potency [4] | Potency [6] | Potency [7] | Potency [19] | Potency [9] | Potency [10] | Potency [11] | Potency [12] | Potency [13] | Potency [14] | Potency [15] | Potency [17]

Cc1cccc2c1cc1ccc3cccc4ccc2c1c34
inactive: Potency [1] | Potency [2] | Potency [3] | Potency [19] | Potency [9] | Potency [10] | Potency [11] | Potency [15] | Potency [16] | Potency [17] | Potency [18]

[Cl][Bi]([Cl])([c]1ccccc1)([c]1ccccc1)[c]1ccccc1
inactive: Potency [4] | Potency [20] | Potency [5] | Potency [9] | Potency [15] | Potency [17]
active: Potency [1] 6.08 µM | Potency [2] 1.53 µM | Potency [6] 4.05 µM | Potency [19] 9.07 µM | Potency [18] 13.6 µM

Clc1nc2ccccc2nc1Cl
active: Potency [2] 55.1 µM
inactive: Potency [1] | Potency [3] | Potency [4] | Potency [6] | Potency [19] | Potency [9] | Potency [10] | Potency [11] | Potency [12] | Potency [13] | Potency [14] | Potency [15] | Potency [17] | Potency [18]

CN(C)c1ccncc1
inactive: Potency [1] | Potency [2] | Potency [3] | Potency [6] | Potency [7] | Potency [19] | Potency [9] | Potency [10] | Potency [11] | Potency [12] | Potency [13] | Potency [14] | Potency [15] | Potency [17] | Potency [18]

O=C(NO)C1(NS(=O)(=O)c2ccc(Oc3ccc(F)cc3)cc2)CCOCC1
inactive: Potency [1] | Potency [2] | Potency [4] | Potency [6] | Potency [7] | Potency [19] | Potency [9] | Potency [10] | Potency [11] | Potency [12] | Potency [13] | Potency [14] | Potency [15] | Potency [17] | Potency [18]

CN1CCN2c3ccccc3Cc3ccccc3C2C1 (stereo unspecified)
inactive: Potency [1] | Potency [2] | Potency [4] | Potency [20] | Potency [5] | Potency [7] | Potency [8] | Potency [13] | Potency [14] | Potency [17] | Potency [18]

CC(CSC(=O)c1ccccc1)C(=O)N1C[C@@H](Sc2ccccc2)C[C@H]1C(=O)O (stereo partly specified)
inactive: activity change, negative = cytotoxicity [1] -6.69% [at 19 µM] | activity, positive = activation [2] -3.94% [at 19 µM] | activation [4] 0.566% [at 11.8 µM] | activity change, negative = cytotoxicity [6] -12.9% [at 13.5 µM] | activity change, negative = cytotoxicity [7] -5.44% [at 13.5 µM] | activity change, negative = cytotoxicity [19] 14.1% [at 13.5 µM] | activity, negative = inhibition [9] 20.9% [at 12.7 µM] | activation [10] -7.52% [at 15.9 µM] | activity, negative = inhibition [11] 17.6% [at 12.6 µM] | activation [12] -0.159% [at 15.8 µM] | activity change, negative = inhibition [15] 10.2% [at 19 µM]

CCCCOCCOC(=O)COc1nc(Cl)c(Cl)cc1Cl
inactive: Potency [1] | Potency [2] | Potency [4] | Potency [5] | Potency [6] | Potency [7] | Potency [8] | Potency [13] | Potency [14] | Potency [15]

CC(C)NCC(O)COc1cccc2[nH]ccc12 (stereo unspecified)
inactive: Potency [1] | Potency [2] | Potency [3] | Potency [4] | Potency [8] | Potency [13] | Potency [14] | Potency [15] | Potency [17] | Potency [18]

C[C@H](CCC(=O)O)[C@H]1CC[C@H]2[C@@H]3CC[C@@H]4C[C@H](O)CC[C@]4(C)[C@H]3C[C@H](O)[C@]12C
inactive: Potency [1] | Potency [2] | Potency [3] | Potency [4] | Potency [7] | Potency [19] | Potency [8] | Potency [10] | Potency [15] | Potency [17] | Potency [18]

O=C1OC(=O)c2c(Br)c(Br)c(Br)c(Br)c21
inactive: Potency [1] | Potency [2] | Potency [3] | Potency [4] | Potency [7] | Potency [19] | Potency [9] | Potency [10] | Potency [11] | Potency [12] | Potency [13] | Potency [14] | Potency [15] | Potency [16] | Potency [17] | Potency [18]
